Reference: PubChem BioAssay (NCI)
Several values for one entry are separate records, joined by “and”; a condition that tells them apart may be missing. Equal values may be shown once. Compounds without any hit were thinned out: in the full panel of roughly 79,000, 15% have a hit. Unmarked numbers belong to inactive results. Rule as the data show it: active = growth inhibition above about 70%; inactive = the rest. Where a SMILES comes first, the peptide text is derived from it. The star is where a group is joined. Cbz = O=C(OCc1ccccc1)*; NHNH2 = NN*

Assay: NCI Yeast Anticancer Drug Screen. Data for the rad50 strain (AID 155);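 also: 0% = growth of vehicle-only cultures of the same strain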
Details: S. cerevisiae rad50 strain growth inhibition, stronger effect = higher value; at 50.0 µM unless noted
Summary of the method: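 Growth of the mutant yeast was measured after compound exposure and referenced to vehicle-treated cultures.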

Row | SMILES | growth inhibition
1 | CC1=NN(C(=O)CC(=O)Nc2ccc(C)cc2)C(=O)C1N=Nc1ccc(S(=O)(=O)c2ccc(N=NC3C(=O)N(C(=O)CC(=O)Nc4ccc(C)cc4)N=C3C)cc2)cc1 (stereo not given) | 49.8%
2 | Cc1ccccc1N=C(N)N | 4.3%
3 | OCC(O)COc1ccc(Cl)cc1 (stereo not given) | -5%
4 | Cc1ccc(OCC(=O)O)c(Cl)c1 | -1.9%
5 | COc1ccc(Br)cc1C1OC(=O)c2c(OC)c(OC)cc([N+](=O)[O-])c21 (stereo not given) | 33.9%
6 | CC1CC(=O)Nc2nc3ccccc3n21 (stereo not given) | 7.15%
7 | CCOC(=O)c1sc(C(=O)O)cc1-c1cccs1 | 3.9%
8 | CN(C)Cc1cc(C(=O)/C=C/c2ccc(Cl)c(Cl)c2)cc(CN(C)C)c1O | -1.95%
9 | NC1CCCC2CCC(N)C12 (stereo not given) | 17.9%
10 | Cc1ccc(OCC2OC(n3cnc4c(Cl)ncnc43)CC2Oc2ccc(C)cc2)cc1 (stereo not given) | -1.2% and 20.8%
11 | CC1CCCN(CCC(=O)c2ccc(O)cc2)C1 (stereo not given) | 38.2%
12 | c1ccc(-c2cn(-c3ccccc3)nn2)cc1 | -1%
13 | CCOc1cc(/C=N/NC(=O)c2ccccc2NC(=O)c2ccccc2Cl)ccc1O | 11.3%
14 | O=C(OCC(OC(=O)c1ccccc1)C(OC(=O)c1ccccc1)C(OC(=O)c1ccccc1)c1cnn(-c2ccccc2)n1)c1ccccc1 (stereo not given) | 0.55% and 30.4%
15 | O=C(CCCC(=O)N/N=C/c1ccccc1O)N/N=C\c1ccccc1O | 4.55%
16 | Oc1ccc(O)c(CNc2ccc(C(O)C(F)(F)F)cc2)c1 (stereo not given) | 14.9%
17 | COC(=O)Nn1c(C)c(C(=O)OC)c(C(=O)Nc2ccccc2)c1-c1ccccc1 | 6.1%
18 | CC(O)C(C(=O)O)N(CC1(O)OCC(O)C(O)C1O)N=O (stereo not given) | -4.5%
19 | O=C(Nc1ccc(Cl)cc1Cl)c1cc2nc3ccccc3c(=O)n2c2ccccc12 | 29.6%
20 | O=C(CN1CCCCCC1)Nc1ccc2c(c1)C(=O)c1ccc(NC(=O)CN3CCCCCC3)cc1C2=O | -12.3%

Row | SMILES | growth inhibition
21 | CC1C=NNC1=O (stereo not given) | 19.9%
22 | COc1cccc(N)c1N | 21.4%
23 | C=C1CC(COc2ccc3c(C)c(Cl)c(=O)oc3c2)(c2ccccc2)OC1=O (stereo not given) | 19%
24 | CCCCC(C)(C)SCCC(=O)O | 11.2%
25 | Nc1nc2ncn(CCO)c2c(=O)[nH]1 | 9.4%
26 | CC(=O)[CH-]C(=O)c1ccccc1.CC(=O)[CH-]C(=O)c1ccccc1.CC(C)CCCC(C)[C@H]1CCC2[C@@H]3CCC4C[C@@H]([O-])CC[C@]4(C)C3CC[C@@]21C.CC(C)CCCC(C)[C@H]1CCC2[C@@H]3CCC4C[C@@H]([O-])CC[C@]4(C)C3CC[C@@]21C.Cl.[Ti+4] (stereo not given in full) | 14.4%
27 | CCc1cc(N(C)C)ccc1N=Nc1ccc([N+](=O)[O-])cc1 | 43.8%
28 | CS(C)=C(C(=O)c1ccccc1)/C(=C/C(=O)c1ccccc1)c1ccccc1 | 21.5%
29 | NC(=S)Nc1ccc(Br)cc1 | -0.85%
30 | CCCCC/C(=N\c1nc[nH]c1C(N)=O)OCC | -29.9%
31 | O=C1OC(c2ccccc2)=N/C1=C/C=C/c1ccco1 | -10.9%
32 | COc1ccc(C)cc1NC(=O)OCCCl | 3.1%
33 | O=C(CCCC1CCCCC1)OC1CCCCC1 | 5.3%
34 | COc1ccccc1/C=C\C#N | -9.2%
35 | COc1cc(O)c2c(=O)cc(-c3ccc(O)cc3O)oc2c1CC=C(C)C | 43.5%
36 | CCOC(=O)CCC(NC(=O)OCc1ccccc1)C(=O)NC(CCC(=O)OCC)C(=O)NN (stereo not given) (Cbz-Glu(OEt)-Glu(OEt)-NHNH2; configuration not given here) | 2.65%
37 | Nc1ccc(S(=O)[O-])cc1.Nc1ccc(S(=O)[O-])cc1.[Zn+2] | -19.2%
38 | C=C1CC[C@](C)(O)[C@@]2(C)CC[C@H]3C(=C(C)C)C(=O)C[C@]3(C)C[C@H]12 | 12.1%
39 | Cc1[nH]c(N)nc(=S)c1CCCNc1ccccc1 | 6.45%
40 | CSc1ccc(C2NC(=O)NC2=O)cc1 (stereo not given) | -10.2%
